High-throughput results: PubChem BioAssay, National Center for Advancing Translational Sciences (NCATS)
Hits are enriched below; roughly 12% of the tested compounds scored in any of these assays.
HP1b binding inh: blocks HP1-beta chromodomain binding to methylated histone tails | P83916 | AlphaScreen HP1-beta / biotin-H3K9me3 peptide binding | Potency, µM (top dose mostly 114 µM), for the others: at the top dose activity change, negative = inhibition, most hits filed as inhibitors | 390,000 tested, 0.56% active | AID 540317; further: potency means the concentration at half of the fitted maximal effect; nearly all actives have a fitted effect of over 70% in size
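Compound inhibition of the preformed complex between 50 nM HP1-beta and 50 nM biotinylated H3K9me3 peptide was read by AlphaScreen. Buffer was PBS pH 7.4 with 0.01% Tween-20. Incubations ran 30 min at room temperature, with 10 ug/mL donor/acceptor beads.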
JMJD2A Tudor: blocks the human JMJD2A Tudor domain; 390,000 tested, 4.4% active; Potency, µM (top dose mostly 114 µM), without a hit: at the top dose activity change, negative = inhibition, hits mostly inhibitors; O75164; AlphaScreen JMJD2A-Tudor / H3K4me3 peptide binding; further: potency means the concentration at half of the fitted maximal effect; on the % scale 0 is the no-effect control and ±100 the full control effect; nearly all actives have a fitted effect of over 50% in size
G9a inh: G9a (human) methyltransferase inhibition; Q96KQ7; G9a H3K9 monomethylation, AlphaScreen, 2 h; Potency, µM (top dose mostly 102 µM), for inactives: top-dose activity, negative = inhibition, most hits filed as inhibitors; 350,000 tested, 8.8% active; further: potency means the concentration at half of the fitted maximal effect; on the % scale 0 is the no-effect control and ±100 the full control effect; nearly all actives have a fitted effect of over 75% in size
Target sequence (Q96KQ7 913-1193 limits assumed): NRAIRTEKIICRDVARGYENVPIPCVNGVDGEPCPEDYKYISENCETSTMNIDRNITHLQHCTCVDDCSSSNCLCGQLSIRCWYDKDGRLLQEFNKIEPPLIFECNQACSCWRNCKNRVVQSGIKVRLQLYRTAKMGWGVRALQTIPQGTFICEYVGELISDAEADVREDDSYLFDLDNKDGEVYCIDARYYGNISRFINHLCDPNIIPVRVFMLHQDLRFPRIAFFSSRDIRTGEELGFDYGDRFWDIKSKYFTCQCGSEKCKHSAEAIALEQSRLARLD
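G9a (20 nM) preincubated 15 min RT with compounds, then 500 nM biotinylated H3K9 peptide and 20 uM SAM added; 2 h RT reaction. Monomethyl-H3K9 product detected by AlphaScreen with anti-H3K9me1 antibody, streptavidin donor and anti-rabbit IgG acceptor beads.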
PLK1 PBD inh: PLK1 (human) polo-box domain binding inhibition; P53350; Plk1 PBD binding of FITC phosphopeptide, fluorescence polarization; Potency, µM, for inactives: max response, negative = inhibition, actives largely listed as inhibitors; 360,000 tested, 2.8% active; further: potency means the concentration at half of the fitted maximal effect; series mostly up to about 57 µM; on the % scale 0 is the no-effect control and ±100 the full control effect; nearly all actives have a fitted effect of over 65% in size
BAZ2B block: blocks human BAZ2B; Q9UIF8; AlphaScreen BAZ2B-H3K14Ac peptide displacement; Potency, µM (highest dose often 114 µM), without a hit: top-dose activity change, negative = inhibition, most hits filed as inhibitors; 360,000 tested, 4.4% active; AID 504333; further: potency means the concentration at half of the fitted maximal effect; on the % scale 0 is the no-effect control and ±100 the full control effect; nearly all actives have a fitted effect of over 60% in size
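AlphaScreen luminescence quantifies BAZ2B engagement of H3K14Ac peptide; the protein and biotinylated peptide are both at 50 nM final, buffer PBS pH 7.4 with 0.01% Tween-20, all steps at room temperature.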
PI5P4Ka inh: inhibitors of human PI5P4K alpha. P48426. PI5P4Kalpha enzyme, ADP-Glo luminescence, 60 min; stronger effect = lower value. max response, %. 330,000 tested, 1.2% active. AID 652105; active means max response of -50% or lower; inconclusive means between -30% and -50%; inactive means -30% or higher; further: value at the top dose of about 77 µM; on the % scale 0 is the no-effect control and ±100 the full control effect
Target sequence (P48426 whole entry, looked up): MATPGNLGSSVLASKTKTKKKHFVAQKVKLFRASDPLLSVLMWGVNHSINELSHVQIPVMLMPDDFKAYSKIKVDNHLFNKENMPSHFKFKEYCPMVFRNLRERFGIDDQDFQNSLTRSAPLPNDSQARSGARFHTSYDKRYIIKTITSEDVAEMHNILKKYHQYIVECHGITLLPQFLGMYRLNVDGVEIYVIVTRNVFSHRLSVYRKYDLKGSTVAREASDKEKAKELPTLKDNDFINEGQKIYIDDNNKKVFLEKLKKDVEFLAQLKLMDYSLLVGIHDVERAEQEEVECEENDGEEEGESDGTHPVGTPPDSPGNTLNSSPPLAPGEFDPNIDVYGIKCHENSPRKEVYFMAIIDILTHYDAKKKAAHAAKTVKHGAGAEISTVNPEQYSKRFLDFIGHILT
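ADP-Glo luminescence end-point after a 60 min room-temperature kinase reaction. PI5P4Kalpha and substrate in HEPES pH 7.4 buffer with EGTA, 0.1% CHAPS and 5% DMSO; ATP at 5 microM final.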
An asterisk follows results filed as active; ? = inconclusive; / = no result shown; [ ] = remark or other dose. Unless noted, the call rests on the fitted dose curve; in most records, active means well fitted curve in the direction sought with a large enough effect; inconclusive means small, poorly fitted or top-dose-only effect, or another doubt; inactive means no such curve, though single readings can be large; an effect the other way counts as inactive or inconclusive.

SMILES | HP1b binding inh | JMJD2A Tudor | G9a inh | PLK1 PBD inh | BAZ2B block | PI5P4Ka inh
Cc1ccc2[nH]c(=O)c3cc(C(=O)NC(C)C)sc3c2c1 | 36%[57 µM] | 32µM* | -5% | ? | -17% | 7
O=C(COC(=O)c1ccc(OC(F)(F)F)cc1)Nc1ncccn1 | -13% | 56µM* | / | -14% | / | 0
COc1cc(-c2cc3n(C)c(C)c(CCC(=O)NC4CCCCC4)c(=O)n3n2)cc(OC)c1OC | 15%[57 µM] | -3% | 14%[59 µM] | / | -5% | /
CC(C)c1cnc2c(c1SCC(=O)Nc1cccc([N+](=O)[O-])c1)c(=O)n(C)c(=O)n2C | 28%[57 µM] | ? | ? | / | -16% | /
COc1ccc(CNS(=O)(=O)c2ccc(-n3cnnn3)c(OC)c2)cc1 | -13% | -1% | 50µM* | -4% | 3% | -2
Cc1cc(C(=O)Nc2ccccc2C(=O)O)c(C)o1 | 6% | -23% | -10% | -3% | -23% | -5
COc1ccc(C(=O)c2ccsc2N)cc1 | -1%[57 µM] | -34% | ? | -11% | ? | ?
CCc1nn(CC(=O)N2CCN(c3cccc(C(F)(F)F)c3)CC2)c(=O)c2cccn12 | 17% | ? | -35%[59 µM] | / | 71µM* | /
CCCS(=O)(=O)c1c(S(=O)(=O)CCC)c2ccc(C(C)=O)cn2c1C(=O)OC | -3% | -10% | 35µM* | ? | -5% | -5
CC1CCN(C(=O)COC(=O)/C=C/c2ccc(Br)o2)CC1 | 33% | -1% | ? | -15% | -35% | -8
O=C(COc1ccccc1)Nc1nn[nH]n1 | 33% | 79µM* | ? | -5% | 79µM* | -3
NNC(=S)Nc1ccc(Cl)cc1 | -2% | ? | ? | -14% | -4% | 6
CCCCOC(=O)c1cc(-c2ccc(/C=N/n3cnnc3)o2)ccc1Cl | -4% | 56µM* | / | -8% | / | /
CCOc1ccc(CCNC(=O)c2cnccn2)cc1OCC | 29% | -6% | 16% | -1% | -1% | 6
Cc1occc1C(=O)NNC(=S)NC(=O)COc1ccc(Cl)cc1Cl | ? | -20% | 8.9µM* | -22% | -18% | ?
COC(=O)c1ccc(NC(=O)CN2CCN(CC#N)CC2)cc1 | 50µM* | 2.2µM* | 10µM* | 4% | 40µM* | 3
O=C(N/N=C/c1cc(Cl)cc([N+](=O)[O-])c1O)c1ccccc1NS(=O)(=O)c1cccs1 | ? | 56µM* | / | ? | -37% | -22
OC[C@@H]1CN(Cc2ccc(F)cc2)C[C@H](n2cnc3c(N4CCOCC4)ncnc32)O1 | / | / | / | 2% | / | 7
CCCN1CCN(c2nnc(-n3cccc3C(=O)Nc3cc(Cl)ccc3C)s2)CC1 | 12% | ? | ? | / | ? | /
O=Cc1cccc2ccc3cccc(C(=O)O)c3c12 | 20% | 3% | / | 1% | / | 5
CC1=NN(C(C#N)c2ccc(F)cc2)C(C)(C)C1 (stereo unspecified) | 57% | 1% | 8% | -9% | 7% | 0
Brc1ccc(CN2CCc3nc(N4CCN(c5ncccn5)CC4)ncc3C2)cc1 | -32% | 45µM* | ? | / | 50µM* | /
Cc1ccc(S(=O)(=O)NCC(c2ccc(N(C)C)cc2)N2CCOCC2)cc1 (stereo unspecified) | -23% | ? | ? | / | -35% | /
CSc1cccc(NC(=O)CCCOc2ccc(Cl)cc2Cl)c1 | 92% | 30% | 26% | 0% | 17% | 26
O=C(Nc1cccc(C(=O)O)c1)/C(=C\c1ccc2c(c1)OCO2)NC(=O)c1ccc(Br)o1 | 0% | -25% | -42% | ? | -15% | -12
SMILES | HP1b binding inh | JMJD2A Tudor | G9a inh | PLK1 PBD inh | BAZ2B block | PI5P4Ka inh
Cc1ccc(Nc2c([N+](=O)[O-])ccc3c2=NC2(CCCCC2)N=3)cc1 | ? | ? | 4.5µM* | -12% | 3.5µM* | -10
COc1ccc(S(=O)(=O)N(CC(=O)Nc2ccc(OC)cc2OC)c2ccc(Cl)cc2)cc1 | 30% | -21% | -32%[59 µM] | / | -17% | /
O=C(CSc1n[nH]c(-c2ccc(F)cc2)n1)NCc1ccccc1Cl | 27%[57 µM] | -13% | -10%[59 µM] | / | 3% | /
Cc1cscc1-c1ccc(C(=O)Nc2c(C)cccc2C)o1 | / | / | / | -27% | / | ?
CN1CCN(NC(=O)c2cn(-c3ccccc3)nc2-c2ccc(OC(F)F)cc2)CC1 | 25% | -22% | 79µM* | -5% | -29% | -1
COc1ccc(Cl)cc1NC(=S)Nc1ccccc1C | -2% | 14µM* | / | 11µM* | -3% | 1
CC(C)CNC(=S)N(CCCO)Cc1cc2cc3c(cc2[nH]c1=O)OCO3 | 37% | -10% | 40µM* | -6% | -8% | 1
COc1ccc(N2CCN(C(=O)C(=O)c3c(C)n(C)c4ccccc34)CC2)cc1 | -18% | ? | 5µM* | -2% | ? | 7
Cc1ccc(Nc2n[nH]c(=S)s2)c(C)c1 | / | / | / | 24µM* | / | -88*
Cc1ccc2nc(-c3ccc(NC(=O)COC(=O)c4ccc(Br)o4)cc3)sc2c1 | 30% | -10% | -1%[59 µM] | -1% | -2% | -1
CCC(C)Sc1nnc(CSc2nc(C)cc(C)n2)n1C (stereo unspecified) | 5% | -11% | 1% | -5% | 4% | -3
CCCCC(CC)CN1CN(CC(CC)CCCC)CC(C)(N)C1 (stereo unspecified) | 19% | -22% | -35%[2.33 µM] | -4% | / | 15
CCN1CCN(C(=O)c2ccc3c(c2)N(Cc2ccc(C)cc2)CCS3)CC1 | -6%[57 µM] | -36% | 79µM* | 0% | -28%[57.1 µM] | -2
CC(Sc1nc2ccccc2c(=O)n1CC1CCCO1)C(=O)Nc1ccc(S(N)(=O)=O)cc1 (stereo unspecified) | 16% | -18% | -45%[59 µM] | 2% | 3% | 8
N#Cc1c(Cl)nsc1NC(=O)c1ccccc1 | 26% | -9% | ? | -21% | -1% | -54*
CC(=O)NC1=NN(C(C)=O)C(c2ccccc2)S1 (stereo unspecified) | -24% | 11µM* | 2% | 4.7µM* | -13% | ?
COc1ccc(OC)c(NC(=O)CSc2nncc3ccccc23)c1 | 12% | -6% | / | -26% | 14% | 0
Cc1c(Cl)c(C(=O)NNC(=S)Nc2ccccc2)nn1C | 29% | -12% | 3.5µM* | -7% | 8% | 0
Cc1ccc(F)c(S(=O)(=O)NC(=O)C2(C)CCN2C(=O)c2cccc3ccccc23)c1 (stereo unspecified) | / | / | / | -11% | / | 3
CCCCCSc1nc2c(c(=O)[nH]c(=O)n2C)n1CC | 3% | -8% | / | 21µM* | / | -24
